Inconclusive results are not listed. Active and inactive are the calls of the source. Calls follow the shape of the dose curve; as a rule, active = well fitted inhibition curve with a large enough effect; inconclusive = small, poorly fitted or top-dose-only effect; inactive = flat fitted curve, though single readings scatter.
Legend:
Test in all cases: qHTS profiling for inhibitors of Plasmodium falciparum proliferation (AID 504749); also: nearly all actives have a fitted effect of over 60% in size
Settings in all cases: P. falciparum in erythrocytes, SYBR Green DNA, 72 h; series mostly up to 28.7 µM
CP237 = system: CP237
Outline: (§1)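 Fluorescence of SYBR Green-bound parasite DNA, read at 485/535 nm, served as the growth measure. Infected erythrocytes were cultured with compound 72 h; artemisinin (0.29 uM) and DMSO wells defined the normalization range.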

CP238 = system: CP238
Outline: as §1

CP247 = system: CP247
Outline: as §1

CP250 = system: CP250
Outline: as §1

CP252 = system: CP252
Outline: as §1

CP256 = system: CP256
Outline: as §1

CP260 = system: CP260
Outline: as §1

CP262 = system: CP262
Outline: as §1

CP265 = system: CP265
Outline: as §1

CP266 = system: CP266
Outline: as §1

CP268 = system: CP268
Outline: as §1

CP269 = system: CP269
Outline: as §1

CP286 = system: CP286
Outline: as §1

CP291 = system: CP291
Outline: as §1

CP297 = system: CP297
Outline: as §1

CP305 = system: CP305
Outline: as §1

CP315 = system: CP315
Outline: as §1

CP325 = system: CP325
Outline: as §1

CP329 = system: CP329
Outline: as §1

CP335 = system: CP335
Outline: as §1

DFO2036 = system: DFO2036
Outline: as §1

DIV14 = system: DIV14
Outline: as §1

DIV17 = system: DIV17
Outline: as §1

DIV30 = system: DIV30
Outline: as §1

Dd2 = system: Dd2
Outline: as §1

ECU = system: ECU
Outline: as §1

FAB9 = system: FAB9
Outline: as §1

GB4 = system: GB4
Outline: as §1

HB3 = system: HB3
Outline: as §1

ICS = system: ICS
Outline: as §1

JCK = system: JCK
Outline: as §1

N140 = system: N140
Outline: as §1

P93_24 = system: P93_24
Outline: as §1

P94_40 = system: P94_40
Outline: as §1

PAD = system: PAD
Outline: as §1

PC15 = system: PC15
Outline: as §1

PC26 = system: PC26
Outline: as §1

PC49 = system: PC49
Outline: as §1

SC27B = system: SC27B
Outline: as §1

TAB109 = system: TAB109
Outline: as §1

TAB113 = system: TAB113
Outline: as §1

TAB165 = system: TAB165
Outline: as §1

W2 = system: W2
Outline: as §1

Measured: Potency

O=C(O)[C@H]1C[C@@H](CP(=O)(O)O)CCN1
inactive: all assays above
